According to PubChem BioAssay (Tox21):
Records with an inconclusive call do not appear. Where a call stands in place of a potency, no number is given. Activity calls are given as the source filed them. Unless noted, the call rests on the fitted dose curve; in most records, active means well fitted curve in the direction sought with a large enough effect in the repeat runs; inconclusive means weak or mixed curves; inactive means no such curve, though single readings can be large; an effect the other way counts as inactive or inconclusive.

Legend:
[1] = qHTS assay to identify small molecule agonists of the peroxisome proliferator-activated receptor delta (PPARd) signaling pathway - cell viability counter screen (AID 743211); further: nearly all actives have a fitted effect of over 55% in size; further: potency means the concentration at half of the fitted maximal effect
In short: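 Following 5 h plating at 37 C and 5% CO2, PPARd UAS-bla HEK293H cells took up test compounds for 17 h. Viability was quantified by luminescence 30 min after CellTiter-Glo addition at room temperature.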

[2] = qHTS assay to identify small molecule antagonists of the peroxisome proliferator-activated receptor delta (PPARd) signaling pathway - cell viability counter screen (AID 743213); further: nearly all actives have a fitted effect of over 50% in size; further: potency means the concentration at half of the fitted maximal effect
In short: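 In this counter screen, HEK293H cells carrying a UAS-beta-lactamase reporter are co-treated with test compounds and 300 nM L165041 (final) for 17 h at 37 C; cell viability is quantified by CellTiter-Glo luminescence.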

[3] = qHTS assay to identify small molecule agonists of the farnesoid-X-receptor (FXR) signaling pathway - cell viability counter screen (AID 743218); further: nearly all actives have a fitted effect of over 45% in size; further: potency means the concentration at half of the fitted maximal effect
In short: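 After 16 h at 37 C with test compounds, FXR-bla HEK 293T cells were given LiveBLAzer B/G substrate for 2 h at RT and then CellTiter-Glo; luminescence was taken after 30 min.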

[4] = qHTS assay to identify small molecule antagonists of the farnesoid-X-receptor (FXR) signaling pathway - cell viability counter screen (AID 743221; active means well fitted cell-killing curve with a large enough effect in the repeat runs, not every such curve was filed as active; further: nearly all actives have a fitted effect of over 50% in size; further: potency means the concentration at half of the fitted maximal effect)
In short: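 Compound effects on cell number were measured as CellTiter-Glo luminescence in HEK 293T cells expressing FXR-UAS-bla, after 16 h at 37 C with 50 uM CDCA (final).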

[5] = qHTS assay to identify small molecule agonists of the vitamin D receptor (VDR) signaling pathway - cell viability counter screen (AID 743224); further: nearly all actives have a fitted effect of over 50% in size; further: potency means the concentration at half of the fitted maximal effect
In short: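 Here cell health was gauged by luminescent ATP detection (CellTiter-Glo, 30 min RT) in VDR-bla cells that had been incubated with test compounds for 16 h at 37C and 5% CO2.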

[6] = qHTS assay to identify small molecule agonists of the NFkB signaling pathway - cell viability counter screen (AID 1159515; calls by dose curve; further: nearly all actives have a fitted effect of over 55% in size; further: potency means the concentration at half of the fitted maximal effect)
In short: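 5 hr compound treatment of NFkB-bla ME-180 cells (2,000/well, seeded overnight beforehand), followed by reporter substrate for 1.5 hr. CellTiter-Glo added afterward; luminescence after 30 min RT.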

[7] = qHTS assay to identify small molecule agonists of the endoplasmic reticulum stress response signaling pathway - cell viability counter screen (AID 1159517; calls by dose curve; further: nearly all actives have a fitted effect of over 50% in size; further: potency means the concentration at half of the fitted maximal effect)
In short: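 ESRE-bla HeLa cells, 1,500 per well, seeded overnight then treated with compounds for 5 hr at 37 C. After the beta-lactamase read, viability in the same wells is measured by CellTiter-Glo luminescence after 30 min at room temperature.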

[8] = qHTS assay to identify small molecule antagonists of the retinoid-related orphan receptor gamma (ROR-gamma) signaling pathway - cell viability counter screen (AID 1159520); further: nearly all actives have a fitted effect of over 50% in size; further: potency means the concentration at half of the fitted maximal effect
In short: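 Tet-on ROR gamma CHO cells were given compounds for 2 hr, then doxycycline hyclate at 1 uM final, and incubated 16 hr at 37 C. Viability was measured as ATP content by CellTiter-Glo luminescence.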

[9] = biological target: Nuclear receptor ROR-gamma (Homo sapiens) (UniProt P51449); test: qHTS assay to identify small molecule antagonists of the retinoid-related orphan receptor gamma (ROR-gamma) signaling pathway (AID 1159521; further: nearly all actives have a fitted effect of over 50% in size; further: potency means the concentration at half of the fitted maximal effect)
In short: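 Screening format: cell-based luciferase reporter in CHO cells with doxycycline-inducible RORγ. Compound pre-exposure lasts 2 h, doxycycline is 1 uM final, induction runs 16 h at 37 C, and ONE-Glo luminescence is read.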

[10] = qHTS assay to identify small molecule agonists of the AP-1 signaling pathway - cell viability counter screen (AID 1159525; calls by dose curve; further: nearly all actives have a fitted effect of over 55% in size; further: potency means the concentration at half of the fitted maximal effect)
In short: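 AP-1-bla ME-180 cells in Opti-MEM with 0.5% dialyzed FBS, compound exposure 5 h at 37 C in 15-point titration. Viability read in the same wells as ATP content by CellTiter-Glo luminescence, normalised to tetra-n-octylammonium bromide and DMSO controls.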

[11] = biological target: Vitamin D3 receptor (Homo sapiens) (UniProt P11473); test: qHTS assay to identify small molecule agonists of the vitamin D receptor (VDR) signaling pathway (AID 743222; calls by dose curve; further: potency means the concentration at half of the fitted maximal effect)
Vitamin D3 receptor (Homo sapiens), sequence (P11473 whole entry, looked up): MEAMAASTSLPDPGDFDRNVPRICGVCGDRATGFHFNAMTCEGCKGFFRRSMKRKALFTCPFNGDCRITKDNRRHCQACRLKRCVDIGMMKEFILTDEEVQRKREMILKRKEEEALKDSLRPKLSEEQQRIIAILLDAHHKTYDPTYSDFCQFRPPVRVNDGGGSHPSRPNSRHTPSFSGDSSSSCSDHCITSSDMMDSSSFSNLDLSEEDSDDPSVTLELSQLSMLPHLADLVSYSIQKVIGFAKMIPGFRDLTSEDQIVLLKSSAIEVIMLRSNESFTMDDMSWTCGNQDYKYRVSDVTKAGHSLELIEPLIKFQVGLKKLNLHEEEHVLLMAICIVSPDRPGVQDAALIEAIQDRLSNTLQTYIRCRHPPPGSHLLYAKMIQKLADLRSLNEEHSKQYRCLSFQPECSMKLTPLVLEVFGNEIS
In short: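 VDR-bla cells were seeded, left 4 h, treated with compounds in DMSO for 16 h, incubated 2 h at RT with B/G FRET substrate, and read for fluorescence.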

[12] = biological target: Vitamin D3 receptor (Homo sapiens) (UniProt P11473); test: qHTS assay to identify small molecule antagonists of the vitamin D receptor (VDR) signaling pathway (AID 743223; active means well fitted inhibition curve with a large enough effect in the signal ratio in the repeat runs, not every such curve was filed as active; the % refers to the signal ratio)
In short: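 Beta-lactamase activity in VDR-bla cells is measured by FRET substrate fluorescence (2 h, room temperature) after cells spend 16 h at 37C with test compound and 3 nM final 1alpha,25-dihydroxyvitamin D3.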

[13] = qHTS assay to identify small molecule antagonists of the vitamin D receptor (VDR) signaling pathway - cell viability counter screen (AID 743225); further: nearly all actives have a fitted effect of over 50% in size; further: potency means the concentration at half of the fitted maximal effect
In short: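 In this counter screen, VDR-bla HEK 293T cells receive test compound plus 3 nM final calcitriol for 16 h at 37C. Room-temperature steps of 2 h with the beta-lactamase substrate, then 30 min with CellTiter-Glo, precede the luminescence read.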

[14] = qHTS assay to identify small molecule agonists of the AP-1 signaling pathway (AID 1159526; calls by dose curve)
[15] = biological target: Bile acid receptor (Homo sapiens) (UniProt Q96RI1); test: qHTS assay to identify small molecule antagonists of the farnesoid-X-receptor (FXR) signaling pathway (AID 743217; active means well fitted inhibition curve with a large enough effect in the signal ratio in the repeat runs, not every such curve was filed as active; the % refers to the signal ratio; further: potency means the concentration at half of the fitted maximal effect)
Bile acid receptor (Homo sapiens), sequence (Q96RI1 whole entry, looked up): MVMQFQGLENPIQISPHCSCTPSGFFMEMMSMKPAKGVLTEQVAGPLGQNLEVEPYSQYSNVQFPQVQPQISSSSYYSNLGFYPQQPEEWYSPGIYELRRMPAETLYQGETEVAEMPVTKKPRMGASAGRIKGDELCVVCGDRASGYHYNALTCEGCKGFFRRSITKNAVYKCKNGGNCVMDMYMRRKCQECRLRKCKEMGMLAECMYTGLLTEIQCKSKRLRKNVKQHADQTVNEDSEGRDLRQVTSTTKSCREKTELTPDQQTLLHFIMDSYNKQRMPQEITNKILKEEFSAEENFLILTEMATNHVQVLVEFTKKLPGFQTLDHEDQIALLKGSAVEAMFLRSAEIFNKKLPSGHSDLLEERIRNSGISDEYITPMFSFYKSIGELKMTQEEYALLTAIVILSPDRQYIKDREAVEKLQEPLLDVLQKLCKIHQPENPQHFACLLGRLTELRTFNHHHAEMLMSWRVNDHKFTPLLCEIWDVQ
In short: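 In this cell-based antagonist screen, inhibition of CDCA-driven (50 uM final) UAS-beta-lactamase expression in HEK 293T cells was measured by FRET fluorescence following 16 h compound exposure at 37 °C.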

[16] = biological target: Peroxisome proliferator-activated receptor delta (Homo sapiens) (UniProt Q03181); test: qHTS assay to identify small molecule agonists of the peroxisome proliferator-activated receptor delta (PPARd) signaling pathway (AID 743212; calls by dose curve)
Peroxisome proliferator-activated receptor delta (Homo sapiens), sequence (Q03181 whole entry, looked up): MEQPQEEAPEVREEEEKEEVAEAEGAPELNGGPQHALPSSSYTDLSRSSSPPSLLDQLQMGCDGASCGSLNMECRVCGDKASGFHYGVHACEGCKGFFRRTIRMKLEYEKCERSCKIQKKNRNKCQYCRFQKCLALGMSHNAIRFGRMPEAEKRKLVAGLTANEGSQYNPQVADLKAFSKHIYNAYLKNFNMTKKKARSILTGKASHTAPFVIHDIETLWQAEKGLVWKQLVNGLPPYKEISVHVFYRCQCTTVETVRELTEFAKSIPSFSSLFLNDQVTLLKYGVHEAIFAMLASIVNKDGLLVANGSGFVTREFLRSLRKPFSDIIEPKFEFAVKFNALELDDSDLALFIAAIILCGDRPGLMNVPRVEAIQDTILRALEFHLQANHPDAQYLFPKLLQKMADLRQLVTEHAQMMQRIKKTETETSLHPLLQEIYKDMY
In short: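 GeneBLAzer UAS-bla HEK293H cells carrying a PPARδ construct were exposed to compounds at 37 °C. Beta-lactamase activity was read by FRET fluorescence after 2 h at room temperature with LiveBLAzer B/G substrate.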

[17] = biological target: Peroxisome proliferator-activated receptor delta (Homo sapiens) (UniProt Q03181); test: qHTS assay to identify small molecule antagonists of the peroxisome proliferator-activated receptor delta (PPARd) signaling pathway (AID 743215; active means well fitted inhibition curve with a large enough effect in the signal ratio in the repeat runs, not every such curve was filed as active; the % refers to the signal ratio;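 further: cells stimulated with agonist L165041 at 300 nM final during compound exposure; series mostly up to about 62 µM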)
In short: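 With L165041 present at 300 nM final, compounds were incubated 17 h at 37 C on PPARd UAS-bla HEK293H cells. A FRET-based beta-lactamase substrate was then applied for 2 h at room temperature and fluorescence intensity recorded.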

[18] = biological target: Bile acid receptor (Homo sapiens) (UniProt Q96RI1); test: qHTS assay to identify small molecule agonists of the farnesoid-X-receptor (FXR) signaling pathway (AID 743220; active means well fitted activation curve with a large enough effect in the signal ratio in the repeat runs, not every such curve was filed as active; the % refers to the signal ratio)
In short: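 Beta-lactamase reporter under UAS control in GeneBLAzer FXR HEK 293T cells (5000/well) measured with LiveBLAzer FRET substrate after 2 h at room temperature. Compound exposure lasted 16 h at 37C.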

SMILES	Potency [1]	Potency [2]	Potency [3]	Potency [4]	Potency [5]	Potency [6]	Potency [7]	Potency [8]	Potency [9]	Potency [10]	Potency [11]	Potency [12]	Potency [13]	Potency [14]	Potency [15]	Potency [16]	Potency [17]	Potency [18]
COc1ccc(C(=O)/C(Br)=C\C(=O)O)cc1	inactive	inactive	inactive	inactive	inactive	inactive	inactive	48.6 µM (active)	inactive	inactive								
Cc1cccc2c1cc1ccc3cccc4ccc2c1c34	inactive	inactive	inactive		inactive	inactive	inactive	inactive	inactive	inactive	3.16 µM (active)	inactive	inactive					
Cc1oc(-c2ccccc2)nc1CCC(=O)c1ccc(CC2SC(=O)NC2=O)cc1 (stereo not drawn)	inactive	inactive	inactive	inactive	inactive	inactive	inactive	inactive		inactive				inactive				
CCC1OCC(COc2ccc(Oc3ccccc3)cc2)O1 (stereo not drawn)	inactive			inactive	49 µM (active)	inactive	inactive	inactive	inactive	inactive	inactive		inactive					
CCCCCCCCCCCCCCCCCC[N+](C)(C)C		27.6 µM (active)	24.6 µM (active)	55.1 µM (active)	24.6 µM (active)	55.1 µM (active)	49.1 µM (active)	54.6 µM (active)	6.13 µM (active)	49.1 µM (active)			3.9 µM (active)					
O=C(Nc1cccc(C(F)(F)F)c1)c1cc(Br)cc(Br)c1O	6.16 µM (active)	6.92 µM (active)	4.36 µM (active)	11 µM (active)	2.19 µM (active)	54.9 µM (active)	24.5 µM (active)	10.9 µM (active)	1.37 µM (active)				17.4 µM (active)					
CCCCCCCCn1sc(Cl)c(Cl)c1=O		3.89 µM (active)	4.36 µM (active)		2.75 µM (active)	9.77 µM (active)	3.47 µM (active)	2.73 µM (active)	4.86 µM (active)	19.5 µM (active)					43.6 µM (active)			
[O-][n+]1ccccc1SSc1cccc[n+]1[O-]	0.13 µM (active)		0.326 µM (active)	0.206 µM (active)	0.164 µM (active)	0.233 µM (active)	4.14 µM (active)	0.103 µM (active)	0.058 µM (active)							inactive		
Cc1cccc(S(=O)(=O)O)c1C	inactive	inactive	inactive		inactive	inactive	inactive	inactive		inactive	inactive		inactive	inactive		inactive	inactive	
CSc1ccc(/C=C2/C(C)=C(CC(=O)O)c3cc(F)ccc32)cc1		inactive		inactive		inactive	inactive	inactive	inactive	inactive			inactive					inactive
CCCCCCCC/C=C/CCCCCCCC1=NCCN1CCO	30.9 µM (active)	49 µM (active)	21.9 µM (active)			49 µM (active)	43.6 µM (active)	68.6 µM (active)	61.1 µM (active)				34.7 µM (active)					
CN(C)[C@@H]1C(=O)C(C(N)=O)=C(O)[C@@]2(O)C(=O)C3=C(O)c4c(O)ccc(Cl)c4[C@@H](O)[C@H]3C[C@@H]12	inactive		inactive	inactive	inactive	inactive	inactive	inactive		inactive			inactive	inactive				
CC(C)C(C)(C)C(C)(C)C(C)(C)S						inactive	inactive	inactive		inactive								
OCCN(CCO)c1nc(N2CCCCC2)c2nc(N(CCO)CCO)nc(N3CCCCC3)c2n1			inactive	inactive		inactive	inactive	inactive	inactive	inactive								
NNc1nc(-c2ccc([N+](=O)[O-])cc2)cs1				inactive		inactive	inactive	30.6 µM (active)	10.9 µM (active)	inactive		inactive						
CCCC/C=C/CCCCO		inactive			inactive	inactive	inactive	inactive	inactive	inactive	inactive		inactive					
O=C1C=CC(=O)N1c1ccc(Cc2ccc(N3C(=O)C=CC3=O)cc2)cc1					17.4 µM (active)	24.5 µM (active)	34.7 µM (active)	15.4 µM (active)	8.63 µM (active)	24.5 µM (active)			21.9 µM (active)			inactive		
CCc1cc(Cc2cc(CC)cc(C(C)(C)C)c2O)c(O)c(C(C)(C)C)c1		6.92 µM (active)	11 µM (active)	11 µM (active)	6.17 µM (active)	15.5 µM (active)	21.9 µM (active)	27.3 µM (active)	19.3 µM (active)	11 µM (active)			4.36 µM (active)					
N=C1N=C(N)c2cc3ccccc3cc21			44.8 µM (active)	54.9 µM (active)	49 µM (active)	49 µM (active)	8.71 µM (active)	30.6 µM (active)	30.6 µM (active)	49 µM (active)								
CNCc1cc(F)ccc1Oc1ccc(Cl)c(Cl)c1			49 µM (active)	inactive		inactive	inactive	inactive	34.4 µM (active)	inactive	inactive					inactive	inactive	
